MBNL1-CUG inh = blocks human MBNL1 binding to CUG repeat RNA; Q9NR56; TR-FRET MBNL1-His/biotin-(CUG)12 binding, 665/545 ratio; Potency, µM (titrated, usually from 57.5 µM), for the others: at the top dose activity change, negative = inhibition, hits mostly inhibitors; 280,000 tested, 0.036% active; active = well fitted inhibition curve with a large enough effect in the signal ratio, with a control signal flat, not every such curve was filed as active; inconclusive = small, poorly fitted or top-dose-only effect, or effect the other way, or a change in a side signal; inactive = no such curve, though single readings can be large or run the other way; the % refers to the signal ratio; note: potency is the fitted concentration of half-maximal effect; % is set by controls: 0 for no effect and ±100 for the full control effect
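His-tagged MBNL1 binding to biotinylated (CUG)12 RNA was measured by TR-FRET using terbium anti-His antibody (0.055 ng/ul final) and streptavidin-XL665 (5 nM final). Compounds were titrated 92 nM to 58 uM; 60 min at room temperature.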
VDR inh = inhibitors of human vitamin D receptor; P11473; VDR-SRC2-3 peptide fluorescence polarization, 2 h; Potency, µM, for inactives: max response, negative = inhibition, usual class: inhibitors; 400,000 tested, 0.93% active; note: potency is the fitted concentration of half-maximal effect; % is set by controls: 0 for no effect and ±100 for the full control effect
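After 23 nl compound addition and a short centrifugation, plates sat for 2 hours at ambient temperature; polarization of fluorescence then indicated loss of VDR binding to peptide SRC2-3.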
KCNH2 3.1 inh = inhibitors of human KCNH2 3.1 potassium channel isoform; U2OS KCNH2 3.1, thallium flux FluxOr; active compounds read low; activity change, % (tested at about 1.8 µM); 340,000 tested, 0.95% active; AID 720553;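 active = maximum activity change below -70%; inconclusive = maximum activity change from -70% to -50%; inactive = maximum activity change above -50%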;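 note: thallium influx rate constant from kinetic fluorescence after stimulation buffer; % is set by controls: 0 for no effect and ±100 for the full control effect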
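Thallium flux read-out: FluxOr dye with Red40 quencher in HBSS/HEPES, 45 min at RT. Rate constants from kinetic reads were normalized to positive and negative DMSO controls. Cells: U2OS virally expressing the 3.1 isoform.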
KCNH2 WT inh = inhibitors of human wildtype KCNH2 potassium channel | Q12809 | 340,000 tested, 0.37% active | U2OS, BacMam KCNH2, thallium flux FluxOr; active compounds read low | activity change, % at 1.84 µM;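 active = maximum activity change below -70%; inconclusive = maximum activity change between -70% and -50%; inactive = maximum activity change above -50%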; note: % is set by controls: 0 for no effect and ±100 for the full control effect
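U2OS cells transduced with wild-type KCNH2 virus are loaded with FluxOr dye for 45 min, and thallium flux is measured in kinetic reads before and after stimulation buffer. Rate constants are normalized to DMSO controls.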
PLK1 PBD block = PLK1 (human) polo-box domain binding inhibition; P53350; Plk1 PBD binding of FITC phosphopeptide, fluorescence polarization; Potency, µM, inactives show max response, negative = inhibition, hits mostly inhibitors; 360,000 tested, 2.8% active; AID 720504; note: potency is the fitted concentration of half-maximal effect; series mostly up to about 57 µM; % is set by controls: 0 for no effect and ±100 for the full control effect; nearly all actives have a fitted effect of over 65% in size
CBFb-RUNX1 inh = CBF-beta/RUNX1 interaction disruption; Potency, µM (titrated, usually from 59.8 µM), for the others: top-dose activity, negative = inhibition, hits mostly inhibitors; AID 1477; AlphaScreen CBFb-His/RUNX1-biotin binding, biochemical; Q01196+Q13951; 230,000 tested, under 10 active; note: % of control where 0% means no effect
Target sequence (Q01196 whole entry, looked up): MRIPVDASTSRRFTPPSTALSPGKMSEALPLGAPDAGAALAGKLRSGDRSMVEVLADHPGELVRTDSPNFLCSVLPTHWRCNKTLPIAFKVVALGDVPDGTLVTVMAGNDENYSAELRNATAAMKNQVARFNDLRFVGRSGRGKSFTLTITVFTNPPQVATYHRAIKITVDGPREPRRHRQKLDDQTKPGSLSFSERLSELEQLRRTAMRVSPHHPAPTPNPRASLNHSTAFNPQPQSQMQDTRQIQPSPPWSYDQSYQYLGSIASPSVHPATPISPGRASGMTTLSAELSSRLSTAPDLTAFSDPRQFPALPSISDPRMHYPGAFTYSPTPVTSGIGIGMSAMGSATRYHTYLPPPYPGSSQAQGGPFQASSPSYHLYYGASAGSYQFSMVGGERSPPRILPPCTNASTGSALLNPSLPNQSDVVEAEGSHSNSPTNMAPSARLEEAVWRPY
Target sequence (Q13951 whole entry, looked up): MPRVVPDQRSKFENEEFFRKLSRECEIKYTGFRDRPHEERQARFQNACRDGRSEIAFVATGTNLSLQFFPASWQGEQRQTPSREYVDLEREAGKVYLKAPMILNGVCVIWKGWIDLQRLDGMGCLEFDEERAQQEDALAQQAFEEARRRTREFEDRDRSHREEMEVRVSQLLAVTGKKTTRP
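Bead-based AlphaScreen assay; binding partners His-tagged CBF-beta and biotinylated RUNX1 at 30 nM each. Compound exposure 15 min after a 20-min protein preincubation; bead step 90 min; all steps at room temperature.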
* hit, by the source's call; ? = inconclusive; nt = no result shown; [ ] = dose if it differs, or a comment. An excerpt weighted towards active compounds, which were near 3.8% of everything screened. Unless noted, calls come from the whole dose curve; as a rule, active = well fitted curve in the direction sought with a large enough effect; inconclusive = small, poorly fitted or top-dose-only effect, or another doubt; inactive = no such curve, though single readings can be large; an effect the other way counts as inactive or inconclusive.

SMILES	MBNL1-CUG inh	VDR inh	KCNH2 3.1 inh	KCNH2 WT inh	PLK1 PBD block	CBFb-RUNX1 inh
CC(NC(=O)c1cccnc1)C(c1cccs1)N1CCOCC1 (stereo unspecified)	-7%	-2%	-5	1	0%	1%
CC(=O)c1ccc(N2C(=O)N(Cc3cccc(C(F)(F)F)c3)c3ccccc3S2(=O)=O)cc1	nt	17%	nt	nt	nt	nt
O=C(O)c1ccc2c(c1)C(=O)N([C@H](Cc1ccccc1)C(=O)O)C2=O	nt	nt	nt	nt	nt	22%
NC1=C(Br)C(=O)c2ncccc2C1=O	nt	?	-11	1	7.5µM*	nt
CC1(C)Cc2c(c(-c3ccco3)nc3sc4c(NCCCO)ncnc4c23)CO1	12%	-21%	-9	2	-16%	-10%
CCCCNC(=O)c1cc(-c2cccnc2)nc2ccc(S(=O)(=O)NCCCC)cc12	nt	5%	nt	nt	nt	nt
CCc1ccc(CNc2ccc(O)cc2)cc1	?	22µM*	-3	-3	30µM*	-10%
CCCOP(=O)(c1ccc(N(C)C)cc1)C(Nc1ccccc1)c1ccc(N(C)C)cc1 (stereo unspecified)	-2%	-15%	-21	1	-1%	-6%
CN(C)C(=O)c1ccc(NC(=O)Cn2nc(-c3ccccc3)c3ccccc3c2=O)cc1	nt	10%	nt	nt	nt	nt
COCCNS(=O)(=O)c1ccc(C2CNC(=O)C2)cc1 (stereo unspecified)	3%	-17%	-3	-4	-9%	3%
COc1ccc(CCNC(=O)CCn2c(=O)c3ccccc3n(Cc3ccccc3F)c2=O)cc1OC	nt	3%	nt	nt	nt	nt
N#C/C(=C/c1cn(-c2ccccc2)nc1-c1cccc(OCc2ccc(F)cc2)c1)C(=O)NCCCn1ccnc1	-18%	-16%	-92*	-25	-11%	?
Cc1[nH]n(-c2ccccc2)c(=O)c1-c1ccc(Cl)cc1	-4%	-11%	-11	4	27µM*	-3%
O=C(Nc1ccnc(=O)[nH]1)c1sc2ccccc2c1Cl	7%	-15%	-3	12	27µM*	15%
O=C(NCCc1csc(-c2cccnc2)n1)c1ccc(F)c(F)c1	nt	-6%	nt	nt	nt	nt
O=C(CN1C(=O)C2CCCCN2c2ccc(C(=O)N3CCCC3)cc21)NCc1cccc(F)c1 (stereo unspecified)	nt	-1%	nt	nt	nt	nt
COc1ccc(-c2nc(CS(=O)(=O)CC(=O)NC3CCCCC3C)c(C)o2)cc1 (stereo unspecified)	-5%	?	8	-1	24µM*	nt
COc1cccc(NC(=O)c2nc(S(C)(=O)=O)ncc2Cl)c1	12%	20µM*	-18	-21	24µM*	nt
CC1CC(C)(C)NCc2ccccc21 (stereo unspecified)	-2%	-6%	-89*	14	-6%	4%
Cc1cccn2c(=O)c(/C=C(\C#N)C(=O)NC3CCS(=O)(=O)C3)c(Oc3ccccc3Cl)nc12 (stereo unspecified)	?	18µM*	3	3	-28%	nt
CCOC(=O)c1cc(-c2ccc(/C=C3/C(=O)NC(=O)C(C#N)=C3C)o2)ccc1Cl	?	?	10	5	3.4µM*	-23%
Cc1ccc(C(C)C)c(OCC(=O)N2CCC(c3nc4ccccc4o3)CC2)c1	nt	9%	nt	nt	nt	nt
COc1cc(NC(=O)CCn2c(-c3ccccc3)cc(C(C)=O)c2C)cc(OC)c1	nt	-10%	nt	nt	nt	nt
O=C(N/N=C/C=C/c1ccco1)/C(=C/c1ccccc1)NC(=O)c1ccccc1	29%	?	-8	4	30µM*	-11%
CN=C(c1ccco1)n1c(=S)nc(-c2ccco2)n(C)c1=S	14%	?	-7	2	19µM*	0%
SMILES	MBNL1-CUG inh	VDR inh	KCNH2 3.1 inh	KCNH2 WT inh	PLK1 PBD block	CBFb-RUNX1 inh
NC(=O)c1c(NC(=O)CCCn2cnc([N+](=O)[O-])n2)sc2c1CCCC2	?	45µM*	-12	-4	4.7µM*	-10%
C[N+]1(Cc2ccccc2)CCC(C(=O)OCC2CCCC2)CC1 (stereo unspecified)	nt	14%	nt	nt	nt	23%
Cc1nnc(SCC(=O)Nc2ccc3c(c2)OCCO3)n1CC1CCCO1 (stereo unspecified)	11%	-17%	-1	2	-22%	3%
C=C(C)CNC(=S)Nc1sc2c(c1C(=O)OCC)CC(C)(C)OC2	17%	?	-27	4	19µM*	9%
COC(=O)CN1C(=O)S/C(=C/c2ccc(N3CCCCC3)o2)C1=O	?	32µM*	-8	1	86%	-21%
CC1=CC(C)(C)N2C(=O)C(=O)c3cc(OC(=O)c4ccco4)cc1c32	4%	?	2	14	27µM*	-2%
COc1ccc(C2=C(C(C)=O)Sc3nnc(-c4ccc(Cl)cc4)n3N2C(C)=O)cc1OC	nt	-1%	nt	nt	nt	nt
Cc1cc(C)cc(-n2c(SCC(=O)Nc3ccccc3F)nc3c(oc4ccccc43)c2=O)c1	nt	-7%	nt	nt	nt	nt
COc1cccc(NC(=O)Cn2nnc(C(=O)NCc3cccs3)c2N)c1	-2%	6%	-6	2	-4%	nt
O=C(Nc1ccc(N2CCOCC2)cc1)Nc1ccc2nc(-c3ccco3)c(-c3ccco3)nc2c1	?	17%	6	-20	?	-5%
CCOC(=O)c1cc(C#N)c(N2CCN(c3ccccn3)CC2)nc1-c1ccccc1	45%	20%	-94*	4	-8%	?
CC(C)c1ccc(N=c2c([N+](=O)[O-])nn(-c3ccc4c(c3)OCCO4)n2O)cc1	?	5%	-9	13	-9%	?
Cc1c(C=O)c2ccccc2n1CC(=O)NCc1ccccc1	2%	1%	35	-2	-3%	-1%
N#Cc1c(NC(=S)NC(=O)c2ccccc2)sc2c1CCC2	nt	?	6	2	?	-3%
C=C1C(=O)C23C(O)C1CCC2C12CCCC(C)(COC(C)=O)C1C(O)C3(O)OC2 (stereo unspecified)	nt	25µM*	3	-7	15µM*	nt
COc1ccc(-n2nc(C(=O)Nc3ccc(C)cn3)c3c4ccccc4n(C)c3c2=O)cc1	nt	-15%	nt	nt	nt	nt
CCCN1CCC(N(CCc2ccccc2)Cc2ccccc2)CC1	-1%	-22%	-75*	-20	-2%	nt
CCOC(=O)c1[nH]c2ccccc2c1NC(C)=O	17%	-1%	7	13	-7%	2%
S=C(NCCc1ccccc1)N1CCCC1	nt	8%	1	1	8%	nt
CCOc1ccc(CN2CCCC(CNC(=O)c3ccc(F)cc3)C2)cc1CO (stereo unspecified)	1%	9%	-101*	nt	1%	8%
O=C(Oc1ccccc1C(=O)Nc1ccccc1)c1ccc(Br)c([N+](=O)[O-])c1	9%	50µM*	10	-3	?	11%
NC(=O)[C@@H]1CSSCCC(=O)N[C@@H](CCCCN=C(N)N)C(=O)NCC(=O)N[C@@H](CC(=O)O)C(=O)N[C@@H](Cc2c[nH]c3ccccc23)C(=O)N2CCC[C@H]2C(=O)N1	nt	-5%	nt	nt	nt	nt
